In PubChem BioAssay:
The source made the active and inactive calls.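 How the source made its calls: active means inhibition above the hit cutoff set in the earlier primary screen (cut at about 27% in these data); inactive means the rest.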

Target: Protein phosphatase methylesterase 1 (Homo sapiens) (UniProt Q9Y570)
Assay: PME-1 inhibitor activity retest, confirmation, biochemical, fluorescence polarization, FP-Rh probe, triplicate (AID 2171);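 further: 0% = enzyme with DMSO and 100% = wells lacking PME-1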
Settings: recombinant PME-1, FP-Rh probe fluorescence polarization; at 5.9 µM; hits give high values

Chain of Protein phosphatase methylesterase 1 (Homo sapiens) (Q9Y570 whole entry, looked up): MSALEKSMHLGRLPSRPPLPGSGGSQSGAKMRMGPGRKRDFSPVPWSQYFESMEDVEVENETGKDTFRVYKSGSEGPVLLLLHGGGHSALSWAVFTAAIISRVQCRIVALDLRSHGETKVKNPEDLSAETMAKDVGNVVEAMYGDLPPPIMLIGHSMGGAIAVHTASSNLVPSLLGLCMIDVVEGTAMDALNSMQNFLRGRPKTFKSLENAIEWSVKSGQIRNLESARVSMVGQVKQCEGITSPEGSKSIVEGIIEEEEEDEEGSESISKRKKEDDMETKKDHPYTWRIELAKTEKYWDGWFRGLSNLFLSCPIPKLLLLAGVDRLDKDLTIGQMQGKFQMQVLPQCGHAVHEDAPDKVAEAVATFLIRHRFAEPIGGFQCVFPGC

inhibition, active:
COc1ccc(/C=N/Nc2cc(C)nc(-n3nc(C)cc3C)n2)c(OC)c1 41.6%, Cc1ccc(S(=O)(=O)/N=C2/C=C(Sc3ncn[nH]3)C(=O)c3ccccc32)cc1 54.4%, Cc1ccc(Nc2cc(C)c3c(O)cccc3n2)cc1C 26.7%, CC(C)NC(=S)N=Nc1c(O)[nH]c2ccc(C(C)C)cc12 34.8%, O=C(N/N=C/c1sc(N2CCOCC2)nc1-c1ccccc1)c1ccccc1O 51.2%, CCn1cc(C(=O)NCCCN2CCC(C)CC2)c(=O)c2cc(S(=O)(=O)N(C)C3CCCCC3)ccc21 31.6%, Nc1[nH]n(-c2ccccc2)c(=O)c1N=Nc1ccc2c(c1)OCCO2 34.5%, Cc1ccc(N/N=C(\C#N)C(N)=S)c(C)c1 57.9%, COc1cc2c(cc1OC)C(c1cc(Br)ccc1F)N(C(=O)CCl)CC2 (centres undefined) 51.5%, COc1ccc(-c2nc(-c3cccs3)c(-c3cccs3)[nH]2)cc1O 39.6%, Nc1ccc2nc(-c3cccc(-c4nc5ccc(N)cc5[nH]4)c3)[nH]c2c1 94.1%, N#CC1=C(N)C(C#N)(C#N)C(c2cccnc2)C2CC(c3ccccc3)CC=C12 (centres undefined) 83.5%, Fc1cc(F)c2nc(Nc3nc4cc5c(cc4s3)OCO5)sc2c1 29.5%, CCCCN(CC)CCCNC(=O)c1cn(CC)c2ccc(S(=O)(=O)N3CCc4ccccc4C3)cc2c1=O 59.1%

inhibition, inactive:
O=C(CSc1c(F)c(F)cc(F)c1F)Nc1ccc(C2SCCS2)cc1 5.01%, CC(=O)c1cc(O)c2ccccc2c1O 22.5%, CCOc1cccc(/C=N/NC(=S)Nc2cc(S(=O)(=O)N3CCOCC3)ccc2N2CCOCC2)c1O 25.1%, O=C(Nc1ccc(N2CCOCC2)cc1)Nc1ccc(Cl)c(Cl)c1 21.4%, Cc1noc(NS(=O)(=O)c2ccc(NC(=O)Nc3ccc(Cl)c(Cl)c3)cc2)c1C -8.57%, COc1ccc(C2CC(c3ccc(OC)c(OC)c3)=NN2S(C)(=O)=O)cc1 (centres undefined) 22.9%, CC1=NC(=O)C(N=Nc2cccc(O)c2)N1c1ccccc1 (centres undefined) 24.1%, N=c1oc2cc(O)ccc2cc1C(=O)Nc1nc2ccccc2s1 25.7%, CCc1nnc(NC(=O)c2sc3nc4c(cc3c2N)CCCCCC4)s1 16.3%, O=[N+]([O-])c1ccc(N/N=C/c2cccc(O)c2O)cc1 23.3%, Cc1ccc2cc(C#N)c(SCc3nnc(-c4ccccc4[N+](=O)[O-])o3)nc2c1 25.1%, CCN(CC(=O)Nc1c(C(=O)OC)[nH]c2ccc(Cl)cc12)c1ccc2c(c1)OCO2 6.28%, Cc1ccc(C)c(NC(=O)COC(=O)c2cc3ccccc3oc2=O)c1 22.3%, COc1ccccc1NC(=O)CCC(=O)Nc1nnc(C(F)(F)F)s1 4.64%, COc1cccc(CNC(=O)CCCc2cn(C)c3ccccc23)c1 6.78%, CCC(C)c1ccc(S(=O)(=O)N2CCN(C(=O)COc3ccc4c(C)cc(=O)oc4c3)CC2)cc1 (centres undefined) 0.33%, CCOC(=O)Cc1csc(NC(=O)c2sc3nc4c(C)cc(C)cc4cc3c2N)n1 23.4%, N#C/C(=C(\O)c1cc(Cl)sc1Cl)c1nc2ccccc2[nH]1 21.8%, Nc1n[nH]c(C2CC2)c1N=Nc1ccc(Cl)c(Cl)c1 20.6%, CCC1(C)Cc2c(sc3nc(NN)n(C)c(=O)c23)CO1 (centres undefined) -1.24%, COc1ccc(-c2cc(-c3c(O)c(OC)c4occc4c3OC)[nH]n2)cc1OC 12.9%, CCOC(=O)c1sc(N/N=C/c2cc(Br)c(O)c(OC)c2)nc1C 21.6%, Cc1cc(C)c2c(N)c(C(=O)NN)sc2n1 10.5%, O=C(COC(=O)CCCN1C(=O)c2cccc3cccc(c23)C1=O)Nc1ccc(Cl)cc1 22.7%, O=C(Nc1cccc(C(F)(F)F)c1)c1ccc2nc(-c3ccco3)c(-c3ccco3)nc2c1 -3.36%
